Source: PubChem BioAssay (Tox21)
Inconclusive results are not listed. Activity calls are given as the source filed them. Unless noted, calls come from the whole dose curve; as a rule, active = well fitted curve in the direction sought with a large enough effect in the repeat runs; inconclusive = weak or mixed curves; inactive = no such curve, though single readings can be large; an effect the other way counts as inactive or inconclusive.

Key:
[1] = qHTS assay to identify small molecule agonists of the hypoxia (HIF-1) signaling pathway - cell viability counter screen (AID 1224844; calls by dose curve; note: nearly all actives have a fitted effect of over 50% in size)
How it was run: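 Same wells as the HIF-1 reporter screen; ME-180 cells carrying HRE-bla, 17 hr treatment at 37C; CellTiter-Glo luminescence read after 30 min at room temperature.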

[2] = qHTS assay to identify small molecule agonists of H2AX (AID 1224845; active = well fitted activation curve with a large enough effect in the signal ratio in the repeat runs, not every such curve was filed as active; the % refers to the signal ratio)
How it was run: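 Wild-type CHO-K1 cells, plated overnight, exposed 3hr at 37C to 15 concentrations (0.76% DMSO final). Lysed, then HTRF anti-pH2AX (S139) cryptate and anti-H2AX-d2 antibodies, 24 hr room temperature; 665/620 nm emission read.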

[3] = qHTS assay to identify small molecule agonists of the hypoxia (HIF-1) signaling pathway (AID 1224846; active = well fitted activation curve with a large enough effect in the signal ratio in the repeat runs, not every such curve was filed as active; the % refers to the signal ratio)
How it was run: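 In ME-180 cells bearing an HRE-bla construct, 17 h treatment with DMSO-dissolved compounds at 37C was followed by CCF4-AM loading to quantify reporter induction.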

[4] = qHTS assay to identify small molecule agonists of H2AX - cell viability counter screen (AID 1224847; calls by dose curve; note: top concentration of the series differs between compounds; nearly all actives have a fitted effect of over 30% in size)
How it was run: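 Compounds tested at 15 concentrations were incubated 3 hr at 37C with wild-type CHO-K1 cells; cellular ATP-based luminescence (CellTiter-Glo) indicated viability.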

[5] = qHTS assay to identify small molecule antagonists of the estrogen related receptor (ERR) signaling pathway from Tox21 library (AID 1224848); note: nearly all actives have a fitted effect of over 50% in size; note: potency is the fitted concentration of half-maximal effect
How it was run: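 Compounds dissolved in DMSO are pin-transferred onto ERR reporter cells (2,000 per well) that have settled for 6 h at 37 C. Plates then incubate 18 h at 37 C before ONE-Glo luciferase reagent and a luminescence read 30 min later.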

[6] = qHTS assay to identify small molecule agonists of the estrogen related receptor (ERR) signaling pathway from Tox21 library (AID 1224849; calls by dose curve; note: nearly all actives have a fitted effect of over 15% in size); conditions: ERR reporter cell line, ONE-Glo luciferase, 18 h; at 92.4 µM (top of the series) unless noted
How it was run: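 Reporter cells (ERR, NTP source) treated with Tox21 10K compounds 18 h, 37 C. Readout: ONE-Glo luminescence, 30 min RT.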

[7] = qHTS RealTime-Glo MT Cell Viability Assay in HepG2 cells - 24 hour (AID 1224867); note: nearly all actives have a fitted effect of over 50% in size
How it was run: (§1)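 Luminescence read-out: viable HepG2 cells reduce a prosubstrate to a NanoLuc substrate, giving a signal proportional to live cell number. Reads taken at 0, 8, 16, 24, 32 and 40 h of compound exposure at 37 C.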

[8] = qHTS RealTime-Glo MT Cell Viability Assay in HEK293 cells - 32 hour (AID 1224868); note: nearly all actives have a fitted effect of over 50% in size; note: potency is the fitted concentration of half-maximal effect
How it was run: (§2)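 Nonlytic real-time viability readout: viable cells convert prosubstrate to NanoLuc substrate, giving luminescence proportional to live cell number. HEK293, 600 cells/well, compound added after 5 h, continuous culture at 37 C.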

[9] = A CellTox Green Cytotoxicity Assay to monitor cytotoxicity in HEK293 cells - 0 hour (AID 1224869); note: nearly all actives have a fitted effect of over 50% in size
How it was run: (§3)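 Homogeneous no-lysis format: HEK293 cell suspension mixed with CellTox Green reagent, seeded, incubated 5 h at 37 C/5% CO2, then dosed by pintool with compound in DMSO.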

[10] = qHTS RealTime-Glo MT Cell Viability Assay in HepG2 cells - 40 hour (AID 1224870); note: nearly all actives have a fitted effect of over 50% in size
How it was run: (§4)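 HepG2 cells (600/well) mixed with RealTime-Glo MT reagent, settled 5 h at 37 C/5% CO2 before compound addition. Nonlytic NanoLuc luminescence from viable-cell prosubstrate reduction read repeatedly during 40 h treatment at 37 C.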

[11] = A CellTox Green Cytotoxicity Assay to monitor cytotoxicity in HEK293 cells - 40 hour (AID 1224871); note: nearly all actives have a fitted effect of over 45% in size
How it was run: as §3

[12] = qHTS RealTime-Glo MT Cell Viability Assay in HEK293 cells - 16 hour (AID 1224872); note: nearly all actives have a fitted effect of over 50% in size; note: potency is the fitted concentration of half-maximal effect
How it was run: as §2

[13] = qHTS RealTime-Glo MT Cell Viability Assay in HepG2 cells - 8 hour (AID 1224873); note: nearly all actives have a fitted effect of over 55% in size
How it was run: as §4

[14] = qHTS RealTime-Glo MT Cell Viability Assay in HEK293 cells - 40 hour (AID 1224874); conditions: RealTime-Glo luminescence; max response: hits give low values; note: nearly all actives have a fitted effect of over 50% in size; note: potency is the fitted concentration of half-maximal effect
How it was run: (§5)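 Measured as luminescence from the same continuously cultured HEK293 wells at successive time points (0, 8, 16, 24, 32, 40 h) after compound addition. Reagent present from seeding; dosing at 5 h; incubation 37 C.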

[15] = A CellTox Green Cytotoxicity Assay to monitor cytotoxicity in HEK293 cells - 24 hour (AID 1224875); note: nearly all actives have a fitted effect of over 45% in size
How it was run: as §3

[16] = A CellTox Green Cytotoxicity Assay to monitor cytotoxicity in HepG2 cells - 16 hour (AID 1224876); note: nearly all actives have a fitted effect of over 45% in size
How it was run: (§6)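 Fluorescent DNA-binding dye, 600 HepG2 cells/well, 5 h preincubation then compound in DMSO; same plates read at 0–40 h, 37 C.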

[17] = qHTS RealTime-Glo MT Cell Viability Assay in HepG2 cells - 32 hour (AID 1224877); note: nearly all actives have a fitted effect of over 55% in size
How it was run: as §1

[18] = A CellTox Green Cytotoxicity Assay to monitor cytotoxicity in HepG2 cells - 40 hour (AID 1224879); note: nearly all actives have a fitted effect of over 40% in size
How it was run: as §6

[19] = qHTS RealTime-Glo MT Cell Viability Assay in HEK293 cells - 0 hour (AID 1224880); note: nearly all actives have a fitted effect of over 45% in size; note: potency is the fitted concentration of half-maximal effect
How it was run: as §5

[20] = A CellTox Green Cytotoxicity Assay to monitor cytotoxicity in HepG2 cells - 24 hour (AID 1224878); note: nearly all actives have a fitted effect of over 45% in size
How it was run: as §6
% is set by controls: 0 for no effect and ±100 for the full control effect.

Cc1occc1S
inactive: Potency [1] | Potency [2] | outcome [3] | Potency [4] | Potency [5] | activity change, positive = activation [6] 9.5% | Potency [7] | Potency [8] | Potency [9] | Potency [10] | Potency [11] | Potency [12] | Potency [13] | max response [14] 3.01% | Potency [15] | Potency [16] | Potency [17] | Potency [18] | Potency [19]

O=C(O)C1CCC(C(=O)O)CC1 (stereo unspecified)
inactive: Potency [1] | Potency [2] | outcome [3] | Potency [4] | Potency [5] | Potency [7] | Potency [8] | Potency [9] | Potency [10] | Potency [11] | Potency [12] | Potency [13] | max response [14] -2.66% | Potency [15] | Potency [16] | Potency [17] | Potency [18] | Potency [19]

Cc1ccccn1
inactive: Potency [1] | Potency [2] | outcome [3] | Potency [4] | Potency [5] | activity change, positive = activation [6] 1.44% | Potency [7] | Potency [8] | Potency [9] | Potency [11] | Potency [13] | max response [14] 4.7% | Potency [15] | Potency [16] | Potency [17] | Potency [20] | Potency [18] | Potency [19]

CCCCCCCCCCCCC(=O)O
inactive: Potency [1] | Potency [2] | outcome [3] | Potency [4] | Potency [7] | Potency [9] | Potency [10] | Potency [11] | Potency [12] | max response [14] 0.0822% | Potency [15] | Potency [16] | Potency [17] | Potency [20] | Potency [18] | Potency [19]

SC1CCCC1
inactive: Potency [1] | Potency [2] | outcome [3] | Potency [4] | Potency [7] | Potency [8] | Potency [9] | Potency [10] | Potency [11] | Potency [12] | Potency [13] | max response [14] 8.94% | Potency [15] | Potency [16] | Potency [17] | Potency [18] | Potency [19]

CCCCCCCCCCCCCCCC(=O)OC/C=C(C)/C=C/C=C(C)/C=C/C1=C(C)CCCC1(C)C
inactive: Potency [1] | Potency [2] | outcome [3] | Potency [4] | Potency [7] | Potency [8] | Potency [9] | Potency [10] | Potency [11] | Potency [12] | Potency [13] | max response [14] -5.46% | Potency [15] | Potency [16] | Potency [17] | Potency [20] | Potency [18] | Potency [19]

Cc1nc2ccccc2n1Cc1ccc(Cl)cc1
active: Potency [8] 1.69 µM | Potency [12] 3.01 µM | Potency [14] 1.69 µM
inactive: Potency [1] | Potency [2] | outcome [3] | Potency [4] | Potency [7] | Potency [9] | Potency [10] | Potency [11] | Potency [13] | Potency [15] | Potency [16] | Potency [17] | Potency [20] | Potency [18] | Potency [19]

NCc1ccccc1
inactive: Potency [1] | Potency [2] | outcome [3] | Potency [4] | Potency [5] | Potency [8] | Potency [9] | Potency [10] | Potency [11] | Potency [13] | max response [14] 2.09% | Potency [15] | Potency [17] | Potency [20] | Potency [18] | Potency [19]

CC(C)CCCCCCOC(=O)c1ccc(C(=O)OCCCCCCC(C)C)c(C(=O)OCCCCCCC(C)C)c1
inactive: Potency [1] | Potency [2] | outcome [3] | Potency [4] | Potency [7] | Potency [8] | Potency [9] | Potency [10] | Potency [12] | max response [14] -0.306% | Potency [15] | Potency [16] | Potency [17] | Potency [20] | Potency [18] | Potency [19]

CCOC(=S)SSC(=S)OCC
inactive: Potency [1] | Potency [2] | outcome [3] | Potency [4] | Potency [7] | Potency [9] | Potency [10] | Potency [11] | Potency [13] | max response [14] 1.68% | Potency [15] | Potency [16] | Potency [20] | Potency [19]

O=C(O)c1cccc(N(Cc2cccnc2)c2ccc(OC(F)F)c(OC(F)F)c2)c1
inactive: Potency [1] | Potency [2] | outcome [3] | Potency [4] | activity change, positive = activation [6] -33.2% | Potency [8] | Potency [9] | Potency [11] | Potency [12] | max response [14] -2.06% | Potency [15] | Potency [16] | Potency [20] | Potency [18]
active: Potency [5] 61.1 µM | Potency [19] 19.5 µM

C1=Cc2ccccc2C1
inactive: Potency [1] | Potency [2] | outcome [3] | Potency [4] | Potency [5] | activity change, positive = activation [6] 2.75% | Potency [7] | Potency [8] | Potency [9] | Potency [10] | Potency [11] | Potency [12] | Potency [13] | max response [14] 6.96% | Potency [15] | Potency [16] | Potency [17] | Potency [20] | Potency [19]

CC(O)C1CCCCC1 (stereo unspecified)
inactive: Potency [1] | Potency [2] | outcome [3] | Potency [4] | Potency [5] | activity change, positive = activation [6] 6.48% | Potency [7] | Potency [8] | Potency [9] | Potency [10] | Potency [11] | Potency [12] | Potency [13] | max response [14] 3.26% | Potency [15] | Potency [16] | Potency [17] | Potency [20] | Potency [18] | Potency [19]

CC(=O)OCCc1ccccc1
inactive: Potency [1] | Potency [2] | outcome [3] | Potency [4] | Potency [7] | Potency [8] | Potency [9] | Potency [10] | Potency [11] | Potency [12] | Potency [13] | max response [14] 10.1% | Potency [15] | Potency [16] | Potency [18] | Potency [19]
